TRPML1 inh = inhibitors of human TRPML1 channel; TRPML1-inducible cells, Ca2+ dye fluorescence, FDSS; stronger effect = lower value; inhibition of EC80 agonist-evoked calcium signal; 390,000 compounds, 0.02% hits; AID 624415; activity change, negative = inhibition, % (no concentration beside the values); in the data active = activity change below about -50%; inconclusive = between about -30% and that limit;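 note: stimulus is agonist 54-4 at its EC80 concentration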
Target sequence (Q9GZU1 whole entry, looked up): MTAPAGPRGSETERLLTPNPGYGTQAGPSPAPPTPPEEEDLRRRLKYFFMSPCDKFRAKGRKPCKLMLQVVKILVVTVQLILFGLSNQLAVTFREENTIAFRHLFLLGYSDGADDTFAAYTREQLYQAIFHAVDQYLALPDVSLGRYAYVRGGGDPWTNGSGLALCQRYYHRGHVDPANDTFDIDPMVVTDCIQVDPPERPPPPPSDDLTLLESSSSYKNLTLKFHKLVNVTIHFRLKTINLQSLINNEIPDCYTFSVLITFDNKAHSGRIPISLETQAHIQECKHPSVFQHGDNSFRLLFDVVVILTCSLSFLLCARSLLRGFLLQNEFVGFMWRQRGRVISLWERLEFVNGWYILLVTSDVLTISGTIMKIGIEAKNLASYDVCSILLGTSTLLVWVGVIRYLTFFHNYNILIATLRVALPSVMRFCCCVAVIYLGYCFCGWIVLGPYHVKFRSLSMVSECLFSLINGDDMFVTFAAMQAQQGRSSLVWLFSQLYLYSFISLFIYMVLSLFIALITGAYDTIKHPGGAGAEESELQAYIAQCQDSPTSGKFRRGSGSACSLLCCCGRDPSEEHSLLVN
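Calcium fluorescence in TRPML1-DL cells induced overnight with Tet: a 110 s read after compound pin addition, then a 110 s antagonist read after challenge with 54-4 at 4 uM final (EC80).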
TRPV1 ag = activates the human vanilloid receptor TRPV1; Q8NER1; TRPV1-expressing cells, Fluo-8 calcium influx, agonist mode; activation, % at 8.33 µM; 320,000 compounds, 0.19% hits; in the data active = activation above about 80%; inconclusive = between about 30% and that limit
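Fluo-8 calcium influx in TRPV1-expressing cells, kinetic read (ex 480/em 520 nm). Compound added and read 3 min for agonist activity, followed by capsaicin at EC20 final and 2 min further read for enhancement.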
TRPML1 ag = human mucolipin-1 channel agonism. Q9GZU1. TRPML1-expressing cells, Ca2+ dye fluorescence, FDSS. activation, % (concentration not given with the values). 410,000 compounds, 0.12% hits. AID 624414; in the data active = activation above about 50%; inconclusive = mostly about 30% to 49%
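Calcium fluorescence on an FDSS kinetic reader gave the read-out. Tet-induced TRPML1-DL cells were plated overnight, dye-loaded (Ca8 with quencher, 45-90 min, room temperature, dark), then read 110 s after compound addition, and again 110 s after 4uM final 54-4 (EC80).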
LDHA inh = blocks human lactate dehydrogenase A | AID 1347041 | activity change, % (values are at about 110 or 230 µM) | P00338 | purified LDHA, NADH/diaphorase-resazurin fluorescence; stronger effect = lower value | 480,000 compounds, 0.15% hits; in the data active = activity change below about -30%; inconclusive = mostly about -25% to -30%
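Human LDH5 (2 nM) was incubated with 0.06 mM NADH and 0.2 mM pyruvate for 5 min at room temperature in Tris pH 7.4. Remaining NADH was coupled through diaphorase/resazurin, and resorufin fluorescence was read at 0 and 20 min.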
TRPV1 PAM = enhances activation of the human vanilloid receptor TRPV1. Q8NER1. TRPV1-expressing cells, Fluo-8 calcium influx, capsaicin EC20 potentiation. potentiation, % at 8.33 µM. 320,000 compounds, 0.02% hits; in the data active = potentiation above about 80%; inconclusive = between about 30% and that limit
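Cells expressing TRPV1 were dye-loaded with Fluo-8 and read kinetically: 10 s baseline, 3 min after compound (agonist portion), then 2 min after EC20 capsaicin (allosteric enhancer portion). Calcium-bound dye fluorescence at 480/520 nm.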
Hits are given with their value; . = inactive; ? = inconclusive; / = no result given. Rows were chosen to be rich in hits. Some 0.41% of all compounds tested hit in one or more screens of this group.

SMILES	TRPML1 inh	TRPV1 ag	TRPML1 ag	LDHA inh	TRPV1 PAM
Cc1cc(CNC(=S)Nc2ccc(Br)cc2Cl)nn1C	.	94	.	.	.
O=C(c1ccc(-c2cccc(C(F)(F)F)c2)o1)N1CCOCC1	.	86	.	.	.
CCCOc1c(Cl)cc(C(=O)Nc2ncccc2C)cc1OC	/	/	/	.	/
CCOc1ccc(Br)cc1C(=O)Oc1ccc(C)cc1Br	/	/	/	.	/
O=C(COc1ccc2c(=O)c(-c3ccc(Cl)cc3)coc2c1)Nc1ccccc1	/	/	/	.	/
CCOC(=O)/C(=C\C=C1/Sc2cc(OCC)c(OCC)cc2N1CC)C(C)=O	.	?	89	.	.
CSc1ccc(CNC(=O)c2cccc(-c3ccc(S(=O)(=O)N4CCCCC4)cc3)c2)cc1	/	/	/	.	/
CCOC(=O)c1sc(-c2ccccc2)cc1NC(=O)Nc1ccccc1	.	88	.	.	.
CCCNC(=S)N1CCC(C(=O)c2ccc(Cl)cc2)CC1	.	?	.	.	.
Cc1cc(N2CCCCC2)nc(N)n1	.	.	56	.	.
CCCCn1nnnc1C(c1ccccc1)N1CCCN(Cc2ccc(F)cc2)CC1 (stereo not drawn)	/	/	.	.	/
Cc1ccc(S(=O)(=O)N(C)c2ccc(C)c([N+](=O)[O-])c2)cc1	.	.	.	.	80.1
Cc1nn(Cc2ccc(Cl)cc2)c(C)c1NC(=O)CCCn1nc(C)c([N+](=O)[O-])c1C	.	93	.	.	.
CC1(C)CC(N2CCCC2)=CC(=[N+]2CCCCCC2)C1	.	.	.	.	.
COc1ccccc1Nc1ncnc2c1cnn2-c1cccc(C)c1	.	85	.	.	.
COc1ccc(NC(=O)/C(C#N)=C\c2ccc(N3CCOCC3)o2)cc1	.	?	65	.	.
CCCCn1nnnc1C(c1ccccc1)N1CCN(Cc2c(F)cccc2Cl)CC1 (stereo not drawn)	/	/	57	.	/
CN1OC[C@@H]2CN(C(=O)c3ccco3)[C@H](c3ccc(-c4ccc(C#N)cc4)cc3)C[C@@H]21	.	/	.	.	/
N#Cc1nc(C2CC2)oc1N1CCN(C(=O)c2ccccc2)CC1	/	/	/	.	/
NNC(=O)c1ccc(COc2ccc(Br)cc2)o1	.	?	.	.	.
O=C(/C=C/c1ccc(Cl)cc1)NCc1ccncc1	.	82	.	.	.
Cc1cc(O)ccc1C1(c2ccc(O)cc2C)OC(=O)c2ccccc21	.	.	.	.	.
CCOC(=O)C1=C(CS(=O)(=O)c2ccc(Cl)cc2)NC(=O)NC1c1ccc(SC)cc1 (stereo not drawn)	/	/	/	.	/
COc1ccc2oc(-c3ccc(NC(=O)c4ccccc4)cc3)nc2c1	/	/	/	.	/
Cc1nc(Nc2cccc(F)c2)c2oc3ccccc3c2n1	.	98.6	.	.	.
SMILES	TRPML1 inh	TRPV1 ag	TRPML1 ag	LDHA inh	TRPV1 PAM
Cc1ccc(C)c(N2CCN(S(=O)(=O)c3c(C(=O)N4CCC(C)CC4)c(C)n(C)c3C)CC2)c1	.	/	54.9	.	/
Cc1cccc(C(=O)NC(C)C2CCCO2)c1 (stereo not drawn)	/	/	/	.	/
CCOC(=O)c1ccc(Nc2nnc(C)c3ccccc23)cc1	.	86	.	.	.
CCOC(=O)/C(=C/C=C1\Sc2cc(OCC)c(OCC)cc2N1CC)C(C)=O	.	?	77	.	.
CC1CCN(CCCCOc2ccc(C(=O)c3ccccc3)cc2)CC1	.	.	.	.	.
CC(=NNC(=O)c1ccncc1)c1ccc2ccccc2c1O	.	/	79	.	/
Cc1cc(C2=NNC(=Nc3ccccc3)SC2)c(C)n1CC1CCCO1 (stereo not drawn)	/	/	/	-36	/
Cc1cc(C(=O)N2CCN(c3ccc(F)cc3)CC2)on1	.	.	.	.	.
CC(C)(C)c1ccc(C(=O)Nc2ccc3c(c2)C(=O)NC3=O)cc1	.	86	.	.	.
Cc1ccc(NC(=O)c2cc3c(s2)CCCC3)cc1	.	84	.	.	.
Cc1ccc(-n2ncc(C(=O)N3CCN(C4CCCCC4)CC3)c2C2CCN(C(=O)OC(C)(C)C)CC2)cc1C	.	/	69	.	/
Cc1ccc(NC(=O)CN(C)C(=O)c2cc3cc(C)ccc3nc2C)cc1	/	/	/	.	/
CCN(CCO)C(=O)CCOc1ccccc1	/	/	/	.	/
CC(C)C(=O)Nc1ccc2c(C(C(=O)O)N3CCN(C=O)CC3)c[nH]c2c1 (stereo not drawn)	/	/	/	.	/
c1coc(-c2ccn[nH]2)c1	/	/	/	.	/
COc1ccc(OC)c(/C=C/C(=O)NC(C)(C)C)c1	/	/	/	.	/
COc1ccc(C2CC(=O)Nc3cc(OC)cc(OC)c32)cc1 (stereo not drawn)	/	/	/	.	/
Cc1ccc2nc(NC(=O)CS(=O)(=O)Cc3ccccc3)sc2c1	.	85	.	.	.
CCCOC(=O)c1cccc(Nc2nc(C(=O)OCC)nc3ccccc23)c1	.	/	.	.	/
CCCC(=O)Nc1ccc(C(=O)Nc2ccc3c(c2)nc(CCn2ccnc2C)n3C)cc1	/	/	/	.	/
O=C1C(O)=C(c2ccccc2)C(c2ccccc2F)N1c1ccc(F)cc1 (stereo not drawn)	/	/	/	-40.8	/
Cc1cccc(N2CCN(S(=O)(=O)c3c(C(=O)N4CCC(C)CC4)c(C)n(C)c3C)CC2)c1C	.	/	?	.	/
CC(C)(C)c1ccc(OCC(=O)Nc2ccncc2)c(Br)c1	/	97.1	/	.	.
Cc1nc2c(cnn2-c2ccccc2Cl)c(=O)n1-c1ccc(C(C)C)cc1	.	.	94	.	?
CCCc1cc(=O)oc2cc(OCC(=O)OC(C)(C)C)ccc12	/	/	/	.	/
SMILES	TRPML1 inh	TRPV1 ag	TRPML1 ag	LDHA inh	TRPV1 PAM
COC(=O)c1[nH]c(C)c(/C(O)=C2\C(=O)C(=O)N(CCCn3ccnc3)C2c2cccc(OC)c2)c1C (stereo not drawn)	/	/	/	-39.9	/
Cc1cc(NC(=O)CSc2nc(Cc3ccc(O)cc3)c(C)[nH]2)no1	-54	.	.	.	.
COC(=O)COc1ccc2c(C)c(CC(=O)OC)c(=O)oc2c1	/	/	/	.	/
NS(=O)(=O)c1ccc(NC(=O)c2ccc(-c3ccccc3)cc2)cc1	.	.	.	.	.
COc1cccc(Nc2nc(C)nc3c2oc2ccccc23)c1	.	80.2	.	.	.
CCN(CC)C1=CC2=CC(=C(C#N)C#N)CCC2CC1 (stereo not drawn)	?	.	105	.	.
CCCN(CCC)C(C)C(=O)NCC1(c2ccccc2)CCCC1 (stereo not drawn)	?	?	106.9	.	.
Cc1nn(Cc2ccccc2)c(C)c1NC(=O)CCCn1nc(C)c([N+](=O)[O-])c1C	.	.	.	.	.
CC(O)CN(CC(C)O)c1ccc2c(c1)Cc1cc([N+](=O)[O-])ccc1-2 (stereo not drawn)	.	/	83	.	/
Cc1cc(N2CCN(C(C(=O)O)c3c[nH]c4cc(Cl)ccc34)CC2)nc2ccccc12 (stereo not drawn)	/	/	/	.	/
CC(C)(C)c1ccc(NC(=S)NCc2cccnc2)cc1	.	86	.	.	.
CCOC(=O)C1CCN(C(=O)C(C)OC(=O)c2nn(C(C)C)c(=O)c3ccccc23)CC1 (stereo not drawn)	/	/	/	.	/
Cc1oc(-c2cccs2)nc1CS(=O)CC(=O)NCCc1ccccc1 (stereo not drawn)	.	87	.	.	.
CCCCC(=O)Nc1ccc(NC(=O)c2cccc3c(Br)cccc23)cc1OC	/	/	/	.	/
